Shown are actives, neighbours in structure and some others; about 9.8% of the full set was active somewhere.
CBFb RUNX1 block – qHTS Assay for Compounds Blocking the Interaction Between CBF-beta and RUNX1 for the Treatment of Acute Myeloid Leukemia; Runt-related transcription factor 1 (Homo sapiens) + Core-binding factor subunit beta …; Potency, µM (titrated, usually from 59.8 µM), inactives show top-dose activity, negative = inhibition, hits mostly inhibitors; AID 1477, 2009; AlphaScreen CBFb-His/RUNX1-biotin binding, biochemical; 230,000 tested, under 10 active; active = well fitted curve in the direction sought with a large enough effect; inconclusive = small, poorly fitted or top-dose-only effect, or another doubt; inactive = no such curve, though single readings can be large; an effect the other way counts as inactive or inconclusive; note: % of control where 0% means no effect
Target sequence (Q01196 whole entry, looked up): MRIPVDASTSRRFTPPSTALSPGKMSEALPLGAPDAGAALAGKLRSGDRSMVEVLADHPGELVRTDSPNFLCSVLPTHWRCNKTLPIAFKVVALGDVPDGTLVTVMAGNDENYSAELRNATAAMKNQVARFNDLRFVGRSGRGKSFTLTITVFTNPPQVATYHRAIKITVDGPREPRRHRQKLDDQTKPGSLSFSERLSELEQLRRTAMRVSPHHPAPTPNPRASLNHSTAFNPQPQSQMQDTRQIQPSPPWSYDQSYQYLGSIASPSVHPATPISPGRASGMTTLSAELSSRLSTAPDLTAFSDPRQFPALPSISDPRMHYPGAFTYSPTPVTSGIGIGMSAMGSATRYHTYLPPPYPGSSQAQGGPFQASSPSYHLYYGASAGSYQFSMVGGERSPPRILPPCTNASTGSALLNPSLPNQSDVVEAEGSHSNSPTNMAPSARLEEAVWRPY
Target sequence (Q13951 whole entry, looked up): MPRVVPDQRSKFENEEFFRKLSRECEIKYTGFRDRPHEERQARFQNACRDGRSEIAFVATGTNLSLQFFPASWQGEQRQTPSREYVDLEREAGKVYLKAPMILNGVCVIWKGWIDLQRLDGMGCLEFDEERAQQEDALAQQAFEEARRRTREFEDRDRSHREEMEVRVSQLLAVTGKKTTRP
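AlphaScreen binding: CBFb-His and RUNX1-biotin (30 nM each) preincubated 20 min, compound added for 15 min, then nickel and streptavidin beads for 90 min, all at room temperature. Disruption of the interaction by any mechanism counts as activity.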
KDM4E inh – qHTS Assay for Inhibitors of Human Jumonji Domain Containing 2E (JMJD2E). JMJD2E catalytic domain, FDH-coupled NADH fluorescence (FDH is formaldehyde dehydrogenase). Potency, µM (highest dose often 57.1 µM), for the others: at the top dose activity change, negative = inhibition, usual class: inhibitors. Lysine-specific demethylase 4E (Homo sapiens), B2RXH2. 230,000 compounds, 1.6% hits;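 note: potency is the fitted concentration of half-maximal effect; 0% = wells with enzyme and -100% = buffer wells without enzyme; nearly all actives have a fitted effect of over 50% in size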
HPGD inh – qHTS Assay for Inhibitors of HPGD (15-Hydroxyprostaglandin Dehydrogenase); 15-hydroxyprostaglandin dehydrogenase [NAD(+)] (Homo sapiens), P15428; purified HPGD, NADH fluorescence kinetic, PGE2 substrate; Potency, µM, for the others: at the top dose activity change, negative = inhibition, usual class: inhibitors; 150,000 compounds, 4.3% hits; AID 894, 2007; note: potency is the fitted concentration of half-maximal effect; % is set by controls: 0 for no effect and ±100 for the full control effect
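20 nM HPGD preincubated 15 min at room temperature with compound in 50 mM Tris-HCl pH 8, 0.01% Tween 20. Started with 1 mM NAD+ and 30 uM prostaglandin E2; NADH fluorescence (360/450 nm) read 5 times over 30-s intervals, last minus first.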
HTT aggregate – qHTS Multiplex Assay to Identify Dual Action Probes in a Cell Model of Huntington: Aggregate Formation (GFP). PC12 HttQ103-GFP aggregates, Acumen cytometry, 40 h. Potency, µM (top dose mostly 46.1 µM), for the others: at the highest dose activity change, negative = inhibition, actives largely listed as inhibitors. 220,000 compounds, 1.1% hits; active = well fitted curve in the direction sought with a large enough effect; inconclusive = small, poorly fitted or top-dose-only effect, or another doubt; inactive = no such curve, though single readings can be large; an effect the other way counts as inactive or inconclusive; note: potency is the fitted concentration of half-maximal effect; % is set by controls: 0 for no effect and ±100 for the full control effect; nearly all actives have a fitted effect of over 60% in size
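Huntingtin Q103 exon 1–GFP aggregates in induced PC12 cells (100 nM tebufenozide) were quantified by cytometry from lysates, with compounds dosed in titration.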
HTT cytoprotect – qHTS Multiplex Assay to Identify Dual Action Probes in a Cell Model of Huntington: Cytoprotection (ATP); PC12 HTT-Q103 induced, cytoprotection, ATP luminescence, 40 h; 230,000 compounds, 0.14% hits; Potency, µM (doses to about 56.4 µM), without a hit: cytoprotection (ATP increase), most hits filed as activators; active = well fitted curve in the direction sought with a large enough effect; inconclusive = small, poorly fitted or top-dose-only effect, or another doubt; inactive = no such curve, though single readings can be large; an effect the other way counts as inactive or inconclusive; note: potency is the fitted concentration of half-maximal effect; % of control where 0% means no effect; nearly all actives have a fitted effect of over 45% in size
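Huntington model: PC12 line, ecdysone-inducible HTTQ103 exon1–GFP, tebufenozide 100 nM. Test articles in a dose series. Endpoint luminescence from cellular ATP.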
ALDH1A1 inh – qHTS Assay for Inhibitors of Aldehyde Dehydrogenase 1 (ALDH1A1); Aldehyde dehydrogenase 1A1 (Homo sapiens), P00352; Purified ALDH1A1, NADH fluorescence, propionaldehyde substrate; Potency, µM (doses to about 75.3 µM), for the others: at the highest dose activity, negative = inhibition, usual class: inhibitors; 220,000 compounds, 7.3% hits; AID 1030, 2008;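 note: potency is the fitted concentration of half-maximal effect; plate controls were no enzyme wells and a reference inhibitor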
The depositor's hits bear a star; ? = inconclusive; / = no result given; [ ] = another dose, or the depositor's remark. Unless noted, calls come from the whole dose curve; as a rule, active = well fitted inhibition curve with a large enough effect (not every such curve was filed as active); inconclusive = small, poorly fitted or top-dose-only effect, or another doubt; inactive = no such curve, though single readings can be large or run the other way.

SMILES	CBFb RUNX1 block	KDM4E inh	HPGD inh	HTT aggregate	HTT cytoprotect	ALDH1A1 inh
COC(=O)Cn1c(O)c(N=NC(=O)c2ccc3c(c2)OCO3)c2ccccc21	11%	-3%	/	20%[9.22 µM]	-11%[10 µM]	1.8µM*
COc1ccc(C2CC(=O)C(C3NCCc4ccccc43)=C(O)C2n2cncn2)cc1 (configuration not stated)	-15%	-7%	/	2%	-11%[10 µM]	?
COc1ccc(NC(=O)C2CCC(CNS(=O)(=O)c3cccs3)CC2)cc1OC (configuration not stated)	4%	-5%	/	3%	-31%	5µM*
O=C(Nc1nnc(SCc2c(Cl)cccc2Cl)s1)C1CC(=O)N(c2ccc3c(c2)OCCO3)C1 (configuration not stated)	-24%	-20%	/	14%	1%[10 µM]	3.5µM*
Cn1cc(S(=O)(=O)N2CCN(C(=O)c3ccco3)CC2)c(=O)n(C)c1=O	1%	3%	-12%	-11%	-15%	1%
Cc1cccc(C(=O)NNC(=O)c2ccc(Br)cc2)c1	-3%	7%	/	-22%[9.22 µM]	-7%[10 µM]	9%
COC(=O)[C@@]1(C)C[C@@H]1[C@@H](NC(=O)[C@@]1(C)C[C@@H]1[C@@H](NC(=O)[C@@]1(C)C[C@@H]1[C@@H](NC(=O)[C@@]1(C)C[C@@H]1[C@@H](NC(=O)OCc1ccccc1)c1ccccc1)c1ccccc1)c1ccccc1)c1ccccc1	-5%	6%	-2%	/	11%	3%
O=c1c(OC2OC(CO)C(O)C(O)C2O)c(-c2ccc(O)c(O)c2)oc2cc(O)cc(O)c12 (configuration not stated)	?	8.9µM*	-16%	-2%	/	-14%
Cc1cccc(NCC(=O)NNC(=S)Nc2ccccc2)c1	-25%	-27%	/	12%[9.22 µM]	7%[10 µM]	14µM*
O=C(c1ccco1)N1CCN(Cc2cn[nH]c2-c2cccc3ccccc23)CC1	10%	3%	/	-20%[9.22 µM]	-5%[10 µM]	/
CC/C(C)=N\Nc1nc(-c2cc3cc(OC)ccc3oc2=O)cs1	12%	?	/	15%[9.22 µM]	-15%[10 µM]	/
CC1CCCN(c2nc3c(c(=O)n(C)c(=O)n3C)n2CCSc2nc3ccccc3s2)C1 (configuration not stated)	0%	3%	-24%	?	-5%[0.074 µM]	14µM*
CCC(C)Nc1nc(-c2ccc3c(c2)NC(=O)CO3)cs1 (configuration not stated)	-2%	6%	-7%	6%	0%	3.5µM*
Cc1cc(C)cc(OCc2nnc(SCC(=O)c3ccccc3)o2)c1	14%	6%	28µM*	20%	-19%[10 µM]	-11%
CCOc1ccc(C2Nc3cccc4cccc(c34)N2)cc1OC	6%	?	-28%	5%	8%[1.9 µM]	?
COc1cc(/C=C2/C(=O)N=C(N)N2C)cc(OC)c1OC	2%	9%	16µM*	6%	-5%	?
COc1cc2c(C(=O)N3CCN(c4ccccc4C)CC3)c(C)oc2cc1Br	-2%	2%	-6%	?	-18%	8%
CC(=O)Nc1ccc(N/C=C/C(=O)c2ccco2)cc1	4%	5%	25µM*	9%	-16%	4.5µM*
COc1cccc(OC)c1C(=O)N1CCN(c2ccccn2)CC1	1%	?	?	11%	-3%	?
O=C(O)/C=C/C(=O)NCc1csc2ccccc12	-16%	-6%	/	-16%[9.22 µM]	-5%[10 µM]	/
Nc1ccccc1CCCC(=O)O	/	/	-6%	/	21%[10 µM]	9%[13.5 µM]
O=C(O)CCCC(=O)Nc1ccc(C(=O)N2CCCCC2)cc1	6%	3%	2.2µM*	7%	-19%	9%
C=CCn1c(SCC(=O)N2CCCCC2)nc(O)cc1=O	-2%	2%	0.32µM*	3%	3%	7%
O=C1NC(=S)SC1=C1CCCCCC1	1%	3%	11µM*	-28%	-28%[0.074 µM]	7.1µM*
